Most compounds without a hit are left out; they make up all but 1.7% or so of the library.
GLP1R ag = activates the human GLP-1 receptor; 380,000 compounds, 0.007% hits; Potency, µM (highest dose often 45.6 µM), for inactives: top-dose activation, actives largely listed as activators; HEK293 GLP-1R CRE-luciferase, luminescence, 4-6 h; cells express a hypersensitive GLP-1R form; AID 624172; note: % of control where 0% means no effect
Target sequence (P43220 whole entry, looked up): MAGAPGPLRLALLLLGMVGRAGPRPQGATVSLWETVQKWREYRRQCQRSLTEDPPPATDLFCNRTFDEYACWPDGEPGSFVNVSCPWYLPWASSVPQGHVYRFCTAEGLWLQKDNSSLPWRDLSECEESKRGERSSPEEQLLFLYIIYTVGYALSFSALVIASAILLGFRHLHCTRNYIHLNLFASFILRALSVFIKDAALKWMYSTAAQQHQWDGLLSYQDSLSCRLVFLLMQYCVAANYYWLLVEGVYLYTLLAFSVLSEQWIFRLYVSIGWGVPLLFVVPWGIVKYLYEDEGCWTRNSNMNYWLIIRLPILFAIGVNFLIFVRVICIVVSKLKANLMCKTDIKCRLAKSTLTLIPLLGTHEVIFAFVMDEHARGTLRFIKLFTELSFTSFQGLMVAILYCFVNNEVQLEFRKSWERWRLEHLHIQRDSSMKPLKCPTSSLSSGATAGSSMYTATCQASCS
PTHR1 agonist = activates the human parathyroid hormone receptor PTHR1; Q03431; HEK293 GP2 PTHR1 cells, GloSensor cAMP luminescence, 1 h; Potency, µM (top dose mostly 115 µM), for the others: at the highest dose activation, hits mostly activators; 410,000 compounds, 0.075% hits; AID 743266; note: nearly all actives have a fitted effect of over 55% in size
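HEK-293-derived GP2 cells expressing PTHR1 and a GloSensor cAMP reporter, 3,000/well, plated overnight, given luciferin plus IBMX (each 0.5 mM as added) for 1 h at 37 °C, then compound for 1 h at 37 °C. Luminescence was read after 15 min at room temperature.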
GLP-1R inv ag = acts as inverse agonist at human GLP-1 receptor; P43220; HEK293 GLP-1R CRE-luciferase, luminescence, 24 h; GLP-1R form is constitutively active; Potency, µM (highest dose often 38.3 µM), without a hit: at the highest dose activity change, negative = inhibition, hits mostly inhibitors; 410,000 compounds, 1.6% hits; note: % is set by controls: 0 for no effect and ±100 for the full control effect; nearly all actives have a fitted effect of over 55% in size
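Assay principle: reduced luminescence from a cAMP-responsive reporter in HEK293 cells co-expressing a constitutively active GLP-1R. Conditions: 24 hr compound incubation, 37 deg C, 5% CO2.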
HEK293 tox = cytotoxicity counter-screen for GLP-1 receptor inverse agonists | 410,000 compounds, 0.13% hits | HEK293 cAMP-luciferase reporter cells, luminescence, 24 h | Potency, µM (series often up to 38.3 µM), for inactives: at the top dose activity change, negative = inhibition, hits mostly inhibitors;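 note: loss of luciferase light is scored as toxicity; % is set by controls: 0 for no effect and ±100 for the full control effect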
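Cells in DMEM/10% Nu serum/1% pen-strep, 1536-well format. Pre-incubated 12 h, dosed with 23 nL compound, incubated a further 24 h. Luciferase detection, 12 min at room temp, luminescence.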
* marks the source's active call; other numbers are inactive results; i = inactive; ? = inconclusive; . = not tested or not shown; [ ] = another dose, or the depositor's remark. Calls come from the whole dose curve; as a rule, active = well fitted curve in the direction sought with a large enough effect; inconclusive = small, poorly fitted or top-dose-only effect, or another doubt; inactive = no such curve, though single readings can be large; an effect the other way counts as inactive or inconclusive. Potency is the fitted concentration of half-maximal effect.

SMILES	GLP1R ag	PTHR1 agonist	GLP-1R inv ag	HEK293 tox
COc1cc(/C=C/c2nc3cc(Cl)ccc3c(=O)n2-c2ccc(C)cc2C)cc(OC)c1OC	.	-20%	-5%	3%
CNc1ccccc1C(C)(C)c1cc(C)[nH]n1	-7%	-3%	?	-22%
COC(=O)C1=C(C)N(c2ccc(OC)cc2)C(C)=C(C(=O)OC)C1c1ccccc1	-2%	-38%	8.9µM*	-9%
Cc1cc(C(F)(F)F)n2[nH]c(=O)c(N=Nc3ccccc3)c2n1	-7%	18µM*	-22%	?
CC(=O)c1ccc(OCc2cc(C(=O)N(C)Cc3ccccn3)no2)cc1	-9%	-21%	10%	4%
CC1=C(C(=O)NC(C)CCc2ccccc2)C2(CCC(C)CC2)OC1=O (stereo not given)	13%	-16%	8.9µM*	8%
S=c1nc2ccccc2c2nc(-c3ccccc3)[nH]n12	-3%	i	?	0.89µM*
Clc1ccc(-c2csc(-c3nc(-c4ccc(Br)s4)cs3)n2)cc1	.	-27%	-16%	-2%
CC(C)(C)C(=O)CSc1nc2ccsc2c(=O)n1Cc1ccccc1Cl	.	i	-4%	1%
O=C(C(c1ccccc1)c1ccccc1)N1CCCc2ccccc21	1%	i	5µM*	-8%
c1ccc2nc(-c3nc4ccccc4[nH]3)ccc2c1	-22%	-23%[57.5 µM]	10µM*	-2%
Cc1ccc(C)c(N2CCN(S(=O)(=O)c3c(C(=O)N4CCC(C)CC4)c(C)n(C)c3C)CC2)c1	.	-5%	?	-24%
O=S(=O)(c1ccc(Br)cc1)c1nc(-c2ccco2)oc1SCc1ccccc1Cl	.	-37%	?	24%
CCCCCn1c(=O)[nH]c2cc(C(=O)NC(C)CC)ccc2c1=O (stereo not given)	-2%	-20%	1%	0%
O=C(Nc1ccc(F)cc1)C(Cc1ccccc1)n1cccc1 (stereo not given)	12%	-27%	13µM*	-5%
Cc1ccc(C(c2nnnn2Cc2ccccc2)N2CCN(Cc3ccccc3)CC2)cc1 (stereo not given)	-9%	i	10µM*	-25%
Cc1cc(C)c2c(n1)nn1c(C)c(CCC(=O)NCc3ccc(Cl)cc3)c(C)nc21	.	i	13%	13%
Cc1ccc(NC(=O)C2C(c3ccccc3)C2(Cl)Cl)c(C)c1 (stereo not given)	-11%	-4%[57.5 µM]	11µM*	-6%
O=C(c1cc2cc(Cl)ccc2oc1=O)N1CCCCCCC1	-2%	-3%	-3%	3%
O=C(CCSCc1cccc(Cl)c1)N1CCN(c2ccc(Cl)cc2)CC1	.	-18%	?	7%
S=c1[nH]cnc2sc(-c3ccccc3)cc12	1%	-19%	-6%	5.6µM*
CCc1ccc(-c2cn3c(n2)sc2cc(C(=O)NCCc4ccc(OC)cc4OC)ccc23)cc1	.	-13%	13%	7%
O=C1N[C@@H](Cc2c[nH]c3ccccc23)COC(=O)[C@@H](Cc2ccc(F)cc2)C/C=C\C[C@H]1CC(=O)N(CCO)Cc1ccccc1	-6%	-1%	8.9µM*	?
O=C(CCc1ccc(S(=O)(=O)NC2CCCCC2)cc1)Nc1ccccc1	-4%	-12%	?	-3%
COC(=O)N/N=C/c1cn(CCCOc2ccccc2)c2ccccc12	4%	-96%	10µM*	7%
SMILES	GLP1R ag	PTHR1 agonist	GLP-1R inv ag	HEK293 tox
Cc1cc(C)c2oc(-c3ccc(C)c(NC(=O)/C=C/c4ccco4)c3)nc2c1	1%	i	-10%	-3%
COc1cccc(C(=O)Nc2nnc(C(C)C)s2)c1	-11%	-32%[57.5 µM]	11µM*	7%
COc1cc(NC(=O)c2ccc(S(=O)(=O)N(C)c3ccccc3OC)cc2)cc(OC)c1	3%	i	7.9µM*	-9%
CC1Cc2ccccc2N1C(=S)NC(=O)c1ccc(Cl)cc1Cl (stereo not given)	-15%	-17%	10µM*	?
Cc1ccn2c(NC(=O)c3cccs3)c(-c3ccccc3)nc2c1	1%	-5%	-12%	-12%
Cc1cccc(NS(=O)(=O)c2ccc(NC(=O)N3CCCC3)cc2)c1	.	i	-4%	-5%
COc1ccc(CCNC(=O)c2cc(Nc3cc(C)cc(C)c3)nc3ccccc23)cc1OC	-9%	-43%	4.5µM*	3%
CC1CN(C(=O)CCC(=O)NCc2ccccc2)c2cc(Cl)ccc2O1 (stereo not given)	-6%	0%	10µM*	-4%
Cc1onc(-c2ccccc2Cl)c1C(=O)NCc1ccccc1F	-1%	-10%	-29%	-5%
COc1ccc(C)cc1-n1nnc(S(=O)(=O)c2ccc(C)cc2)c1C	.	i	3%	-1%
CCC(C)N=CC1=C(O)CC(c2ccccc2)CC1=O (stereo not given)	-8%	i	-13%	4%
CCSc1ncc(Cl)c(C(=O)N(Cc2ccccc2)Cc2ccco2)n1	.	-71%	10µM*	0%
CC(C)(C)c1ccc(/C=N/OCC(=O)NCc2ccccc2)cc1	15%	-9%	8.9µM*	20%
NS(=O)(=O)c1ccc(NC(=O)Nc2ccc(C(F)(F)F)cc2)cc1	5%	-15%	5µM*	-12%
COc1cc(-c2nc3ccc(Cl)cn3c2Nc2ccc3c(c2)OCO3)ccc1O	.	i	?	0%
CCC(C)c1ccccc1NC(=O)COC(=O)c1ccc2[nH]c3c(c2c1)CCCC3 (stereo not given)	-8%	-30%	5.6µM*	8%
CN1CCN(c2ccc3c(c2)C2CC3CCN2C(=O)OCc2ccccc2)CC1 (stereo not given)	30%	i	10µM*	0%
O=[N+]([O-])c1ccccc1Oc1ccc(C(F)(F)F)cn1	16%	-6%	11%	-3%
COc1ccc(C(=O)NCC(c2cccs2)N2CCOCC2)cc1OC (stereo not given)	10%	-29%	5%	-8%
CC(C(=O)NCCCc1ccccc1)n1cccc1C(=O)c1ccccc1 (stereo not given)	13%	-15%	11µM*	-8%
CCOc1ccc(OCC(=O)c2c(O)c3ccccc3oc2=O)cc1	-16%	i	12%	-2%
O=C(CN1C(=O)NC2(CCOc3ccccc32)C1=O)Nc1cccc(Cl)c1 (stereo not given)	2%	i	10µM*	5%
CCOc1ccc(NC(=O)C(CC)n2nc(-c3ccc(C)c(C)c3)ccc2=O)cc1 (stereo not given)	.	-4%	0%	5%

Bioassay records deposited in PubChem by National Center for Advancing Translational Sciences (NCATS).
